Measured values published in PubChem BioAssay AID1259343 (VanderVen Lab, College of Veterinary Medicine, Cornell …, 2017).
About 2,900 (47%) of roughly 6,200 compounds were called active. No stated cut-off is given here; in the data, active means inhibition above about 50%; inactive means the rest. So high a share suggests a set chosen from earlier hits. The list shows a part of the results.

Experiment: Mycobacterium tuberculosis growth inhibition, primary screen (AID 1259343)
Settings: inhibition: at 10 µM, stronger effect = higher value; outcome: 10 uM

SMILES | inhibition
CCc1ccc(CN(C)Cc2nc(Cc3ccccc3F)no2)cc1 | 71% (active)
CC(C)NS(=O)(=O)CCCOc1ccc2c(c1)OCO2 | 50.3% (active)
CC(C)c1cc(C(=O)N2CCOC(CCc3ccccc3)C2)no1 (stereo not drawn) | 56.6% (active)
Cc1cccc(OCCN(C)c2cnn(-c3ccc(F)cc3F)c(=O)c2Cl)c1 | 14.4% (inactive)
Cc1cc(NC(=O)Cc2ccccc2)n(-c2nc(C)c(C)c(=O)[nH]2)n1 | 99.4% (active)
c1ccc2c(OCCCCCn3ccnc3)cccc2c1 | 100% (active)
O=C1CCCN1CCC1CCN(Cc2nc(-c3ccc(Cl)cc3)no2)CC1 | 74% (active)
c1cc(NC2CCCCCCC2)cc(-c2cnco2)c1 | 71.3% (active)
Cc1cc(=O)[nH]c(-n2nc(C)cc2NC(=O)C2CCCCC2)n1 | 101% (active)
Clc1ccc(C2=CC(c3ccc4c(c3)OCO4)n3nc(-c4ccccc4)nc3N2)cc1 (stereo not drawn) | -34.2% (inactive)
COc1ccccc1NC(=S)N=C1CCN(c2ccccc2)N1 | 19.3% (inactive)
O=C(CCc1cccs1)N1CCN(CC2CCCO2)CC1 (stereo not drawn) | -26.7% (inactive)
CCOC(=O)NC(n1ccnc1)C(F)(F)C(F)(F)C(F)(F)C(F)F (stereo not drawn) | 15.8% (inactive)
Cc1nc(-c2ccc(CCNC(=O)c3cc(F)cc(F)c3)s2)cs1 | 35.7% (inactive)
CCc1csc(NC(=O)C2=NOC(c3ccccc3)C2)n1 (stereo not drawn) | 64% (active)
CCCc1nc2c(c(=O)c3ccccc3n2C)c(=O)n1CCc1ccccc1 | -32.5% (inactive)
O=C(OC(C(=O)Nc1cc(Cl)cc(Cl)c1)c1ccccc1)C1=COCCO1 (stereo not drawn) | 78.7% (active)
COc1cccc(OCC(=O)Oc2ccc(C(=O)c3ccc(C)cc3)cc2)c1 | 53% (active)
COc1cccc(-c2cnnc(NCCc3ccccc3F)n2)c1 | 19.2% (inactive)
O=C(Cc1ccc(Cl)cc1)NCCSc1ncc(-c2ccccc2)[nH]1 | 60.9% (active)
CCc1cc(=O)[nH]c(-n2nc(C)cc2NC(=O)c2ccccc2[N+](=O)[O-])n1 | 101% (active)
Cc1cnc(NC(=O)c2cccc(OC(F)F)c2)s1 | -11.7% (inactive)
C=CCSc1nnc(-c2cc(Br)ccc2N)c(=O)[nH]1 | 76.5% (active)
Clc1cncc(Oc2ccc3c(C4CC4)noc3n2)c1 | 78.7% (active)
O=S(=O)(/C=C/c1ccccc1)NC1CCCCC1 | 17% (inactive)
O=C(NC(c1ccccc1)c1ccc2ccccc2n1)C1CCN(Cc2ccc(Oc3ccccc3)cc2)CC1 (stereo not drawn) | 56.5% (active)
NC(=O)CSc1ccc(-c2cccc(CN3CCOCC3)c2)cc1 | 54.4% (active)
N#Cc1ccc(CSc2nnc(-c3ccccc3)o2)cc1 | -28.8% (inactive)
